Test results published in PubChem BioAssay (NCI).
About 79,000 compounds went through this panel and 15% of them were active in at least one assay; those are over-represented in the sample as a whole. A number with no mark means an inactive call. Activity calls are given as the source filed them. Cut-off read from the data, not from the text of the source: active = growth inhibition above about 70%; inactive = the rest.

Assays:
[1] = NCI Yeast Anticancer Drug Screen. Data for the rad52 strain (AID 147);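 note: 0% = growth of vehicle-treated control cultures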; conditions: S. cerevisiae rad52 mutant growth inhibition, active compounds read high
Procedure, shortened: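 The repair-mutant yeast strain was incubated with compounds, then growth was read and inhibition derived relative to vehicle.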

[2] = NCI Yeast Anticancer Drug Screen. Data for the wt1 strain (AID 149);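 note: 0% = growth of vehicle-treated wt1 cultures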; conditions: S. cerevisiae wt1 strain (SPY 50644) growth inhibition, active compounds read high
Procedure, shortened: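 wt1 yeast, compound-treated; % growth inhibition vs vehicle control.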

[3] = NCI Yeast Anticancer Drug Screen. Data for the rad50EPP+ strain (AID 151);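 note: 0% = growth of vehicle-treated control cultures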; conditions: S. cerevisiae rad50 mutant strain, active compounds read high
Procedure, shortened: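 Vehicle-normalised growth inhibition; rad50EPP+ yeast strain, altered in DNA damage repair, compound-treated.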

[4] = NCI Yeast Anticancer Drug Screen. Data for the mgt1 strain (AID 153); conditions: S. cerevisiae mgt1 mutant growth inhibition, active compounds read high
Procedure, shortened: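 Vehicle-normalized growth inhibition is determined in mgt1 yeast, a strain selected for a defined alteration in DNA repair or cell cycle control.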

[5] = NCI Yeast Anticancer Drug Screen. Data for the rad50 strain (AID 155);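 note: 0% = growth of vehicle-only cultures of the same strain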; conditions: S. cerevisiae rad50 strain growth inhibition, active compounds read high
Procedure, shortened: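 Genetically altered yeast (DNA repair pathway); compound treatment; growth inhibition vs vehicle ctrl.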

[6] = NCI Yeast Anticancer Drug Screen. Data for the mec2-1 strain (AID 157); conditions: S. cerevisiae mec2-1 strain, active compounds read high
Procedure, shortened: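 Mutant yeast (mec2-1) grown with compound; growth inhibition relative to vehicle control reported.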

[7] = NCI Yeast Anticancer Drug Screen. Data for the rad14 strain (AID 159);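 note: 0% = growth of vehicle-treated control cultures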; conditions: S. cerevisiae rad14 strain growth inhibition, active compounds read high
Procedure, shortened: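 Test compounds were applied to a repair-deficient yeast strain. Its growth was then compared with that of cultures given vehicle alone, and inhibition was expressed relative to those controls.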

[8] = NCI Yeast Anticancer Drug Screen. Data for the sgs1 mgt1 strain (AID 161);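 note: 0% = growth of cultures given vehicle only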; conditions: S. cerevisiae sgs1 mgt1 strain, active compounds read high
Procedure, shortened: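 Yeast cells carrying a defined DNA-repair defect were exposed to test compounds. Growth inhibition was measured relative to vehicle-treated controls.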

[9] = NCI Yeast Anticancer Drug Screen. Data for the CLN2oe strain (AID 163);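 note: 0% = growth of vehicle-only control cultures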; conditions: S. cerevisiae CLN2oe strain, active compounds read high
Procedure, shortened: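 Compounds are applied to yeast harbouring a defined cell-cycle control change; reduced growth compared with vehicle-treated controls gives the value.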

[10] = NCI Yeast Anticancer Drug Screen. Data for the cln2 rad14 strain (AID 165);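 note: 0% = growth equal to vehicle treated cultures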; conditions: S. cerevisiae cln2 rad14 strain, active compounds read high
Procedure, shortened: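 Readout is yeast growth inhibition versus vehicle-treated controls, using a strain with cln2 and rad14 alterations exposed to compound.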

[11] = NCI Yeast Anticancer Drug Screen. Data for the bub3 strain (AID 167); conditions: S. cerevisiae bub3 mutant strain, active compounds read high
Procedure, shortened: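 Yeast carrying a defined mutation is treated with each compound, and growth is compared with that of vehicle-exposed cells to give inhibition.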

[12] = NCI Yeast Anticancer Drug Screen. Data for the wt2 strain (AID 169);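 note: 0% = growth of vehicle-treated yeast cultures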; conditions: S. cerevisiae wt2 strain growth inhibition, active compounds read high
Procedure, shortened: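 Against vehicle-treated controls, the growth of yeast exposed to each compound was compared, and the inhibition was recorded.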

[13] = NCI Yeast Anticancer Drug Screen. Data for the sgs1 strain (AID 173);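 note: 0% = growth of vehicle-only control cultures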; conditions: S. cerevisiae sgs1 mutant, active compounds read high
Procedure, shortened: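 Each compound was added to cultures of the altered yeast strain. Growth was recorded, and inhibition was derived by comparison with vehicle controls.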

[14] = NCI Yeast Anticancer Drug Screen. Data for the mlh1 rad18 strain (AID 175); conditions: S. cerevisiae mlh1 rad18 strain growth inhibition, active compounds read high
Procedure, shortened: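 Genetically defined yeast (DNA repair-deficient) exposed to compounds; growth inhibition determined relative to vehicle.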

[15] = NCI Yeast Anticancer Drug Screen. Data for the rad18 strain (AID 177); conditions: S. cerevisiae rad18 mutant growth inhibition, active compounds read high
Procedure, shortened: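 Vehicle-treated cultures served as the baseline for scoring compound-induced growth inhibition in DNA-repair-mutant yeast.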

[16] = NCI Yeast Anticancer Drug Screen. Data for the mlh1 strain (AID 171);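 note: 0% = growth of vehicle-treated control cultures of the same strain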; conditions: S. cerevisiae mlh1 strain growth inhibition, active compounds read high
Procedure, shortened: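 Measured: yeast growth. Reference: vehicle-treated controls. Organism: strain with a defined alteration affecting DNA damage repair or cell cycle control, treated with compound.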

[17] = at 5.0 µM (retest, dose inferred, filed as 0.5)
[18] = at 50.0 µM (retest, dose inferred, filed as 5.0)

## O=C1NC(=S)NC(=O)C1=Cc1ccc([N+](=O)[O-])o1
[1]; at 1.2 µM
  growth inhibition: -50%
[1]; at 3.7 µM
  growth inhibition: -58%
[1]; at 11.0 µM
  growth inhibition: -6%
[1]; at 33.0 µM
  growth inhibition: 57%
[1]; at 100.0 µM
  growth inhibition: 85% (active)
[2]; at 1.2 µM
  growth inhibition: -18%
[2]; at 3.7 µM
  growth inhibition: -4%
[2]; at 11.0 µM
  growth inhibition: -1%
[2]; at 33.0 µM
  growth inhibition: -1%
[2]; at 100.0 µM
  growth inhibition: 6%
[3]; at 1.2 µM
  growth inhibition: 11%
[3]; at 3.7 µM
  growth inhibition: 23%
[3]; at 11.0 µM
  growth inhibition: 61%
[3]; at 33.0 µM
  growth inhibition: 87% (active)
[3]; at 100.0 µM
  growth inhibition: 92% (active)
[4]; at 1.2 µM
  growth inhibition: 15%
[4]; at 3.7 µM
  growth inhibition: 20%
[4]; at 11.0 µM
  growth inhibition: 41%
[4]; at 33.0 µM
  growth inhibition: 58%
[4]; at 100.0 µM
  growth inhibition: 79% (active)
[5]; at 1.2 µM
  growth inhibition: 12%
[5]; at 3.7 µM
  growth inhibition: 17%
[5]; [17]
  growth inhibition: 25%
[5]; at 11.0 µM
  growth inhibition: 36%
[5]; at 33.0 µM
  growth inhibition: 66%
[5]; [18]
  growth inhibition: 69%
[5]; at 50.0 µM
  growth inhibition: 77.6% (active)
[5]; at 100.0 µM
  growth inhibition: 87% (active)
[6]; at 1.2 µM
  growth inhibition: -16%
[6]; at 3.7 µM
  growth inhibition: -20%
[6]; [17]
  growth inhibition: -19%
[6]; at 11.0 µM
  growth inhibition: -12%
[6]; at 33.0 µM
  growth inhibition: 0%
[6]; [18]
  growth inhibition: -4%
[6]; at 50.0 µM
  growth inhibition: 3.2%
[6]; at 100.0 µM
  growth inhibition: 87% (active)
[7]; at 1.2 µM
  growth inhibition: 5%
[7]; at 3.7 µM
  growth inhibition: -10%
[7]; at 11.0 µM
  growth inhibition: -7%
[7]; at 33.0 µM
  growth inhibition: 16%
[7]; at 100.0 µM
  growth inhibition: 36%
[8]; [17]
  growth inhibition: 1%
[8]; [18]
  growth inhibition: 36%
[8]; at 50.0 µM
  growth inhibition: 48%
[9]; at 1.2 µM
  growth inhibition: 9%
[9]; at 3.7 µM
  growth inhibition: -1%
[9]; at 11.0 µM
  growth inhibition: 5%
[9]; at 33.0 µM
  growth inhibition: -9%
[9]; at 100.0 µM
  growth inhibition: 82% (active)
[10]; [17]
  growth inhibition: 16%
[10]; [18]
  growth inhibition: 35%
[10]; at 50.0 µM
  growth inhibition: 16.7%
[11]; at 1.2 µM
  growth inhibition: 11%
[11]; at 3.7 µM
  growth inhibition: -9%
[11]; [17]
  growth inhibition: 2%
[11]; at 11.0 µM
  growth inhibition: -24%
[11]; at 33.0 µM
  growth inhibition: -28%
[11]; [18]
  growth inhibition: 10%
[11]; at 50.0 µM
  growth inhibition: 4.45%
[11]; at 100.0 µM
  growth inhibition: 53%
[12]; at 1.2 µM
  growth inhibition: -20%
[12]; at 3.7 µM
  growth inhibition: -12%
[12]; at 11.0 µM
  growth inhibition: 2%
[12]; at 33.0 µM
  growth inhibition: -8%
[12]; at 100.0 µM
  growth inhibition: 64%
[13]; at 1.2 µM
  growth inhibition: -11%
[13]; at 3.7 µM
  growth inhibition: 2%
[13]; at 11.0 µM
  growth inhibition: 10%
[13]; at 33.0 µM
  growth inhibition: 32%
[13]; at 100.0 µM
  growth inhibition: 54%
[14]; [17]
  growth inhibition: -15%
[14]; [18]
  growth inhibition: 2%
[14]; at 50.0 µM
  growth inhibition: 64%
[15]; at 1.2 µM
  growth inhibition: 21%
[15]; at 3.7 µM
  growth inhibition: 16%
[15]; at 11.0 µM
  growth inhibition: 57%
[15]; at 33.0 µM
  growth inhibition: 83% (active)
[15]; at 100.0 µM
  growth inhibition: 92% (active)

## CCC1(OC(=O)CN)C(=O)OCc2c1cc1n(c2=O)Cc2cc3ccccc3nc2-1 (stereo unspecified)
[1]; at 1.2 µM
  growth inhibition: 93% (active)
[1]; at 3.7 µM
  growth inhibition: 95% (active)
[1]; at 11.0 µM
  growth inhibition: 96% (active)
[1]; at 33.0 µM
  growth inhibition: 97% (active)
[1]; at 100.0 µM
  growth inhibition: 97% (active)
[2]; at 1.2 µM
  growth inhibition: -1%
[2]; at 3.7 µM
  growth inhibition: 4%
[2]; at 11.0 µM
  growth inhibition: 51%
[2]; at 33.0 µM
  growth inhibition: 88% (active)
[2]; at 100.0 µM
  growth inhibition: 94% (active)
[3]; at 1.2 µM
  growth inhibition: 45%
[3]; at 3.7 µM
  growth inhibition: 67%
[3]; at 11.0 µM
  growth inhibition: 85% (active)
[3]; at 33.0 µM
  growth inhibition: 92% (active)
[3]; at 100.0 µM
  growth inhibition: 93% (active)
[4]; at 1.2 µM
  growth inhibition: 20%
[4]; at 3.7 µM
  growth inhibition: 25%
[4]; at 11.0 µM
  growth inhibition: 50%
[4]; at 33.0 µM
  growth inhibition: 80% (active)
[4]; at 100.0 µM
  growth inhibition: 91% (active)
[5]; at 1.2 µM
  growth inhibition: 94% (active)
[5]; at 3.7 µM
  growth inhibition: 96% (active)
[5]; [17]
  growth inhibition: 97% (active)
[5]; at 11.0 µM
  growth inhibition: 97% (active)
[5]; at 33.0 µM
  growth inhibition: 97% (active)
[5]; [18]
  growth inhibition: 97% (active)
[5]; at 50.0 µM
  growth inhibition: 98% (active)
[5]; at 100.0 µM
  growth inhibition: 97% (active)
[6]; at 1.2 µM
  growth inhibition: 19%
[6]; at 3.7 µM
  growth inhibition: 82% (active)
[6]; [17]
  growth inhibition: 84% (active)
[6]; at 11.0 µM
  growth inhibition: 96% (active)
[6]; at 33.0 µM
  growth inhibition: 97% (active)
[6]; [18]
  growth inhibition: 95% (active)
[6]; at 50.0 µM
  growth inhibition: 99% (active)
[6]; at 100.0 µM
  growth inhibition: 98% (active)
[7]; at 1.2 µM
  growth inhibition: 4%
[7]; at 3.7 µM
  growth inhibition: 23%
[7]; at 11.0 µM
  growth inhibition: 76% (active)
[7]; at 33.0 µM
  growth inhibition: 93% (active)
[7]; at 100.0 µM
  growth inhibition: 96% (active)
[8]; [17]
  growth inhibition: 62%
[8]; [18]
  growth inhibition: 96% (active)
[8]; at 50.0 µM
  growth inhibition: 94% (active)
[9]; at 1.2 µM
  growth inhibition: 37%
[9]; at 3.7 µM
  growth inhibition: 37%
[9]; at 11.0 µM
  growth inhibition: 62%
[9]; at 33.0 µM
  growth inhibition: 80% (active)
[9]; at 100.0 µM
  growth inhibition: 88% (active)
[10]; [17]
  growth inhibition: 49%
[10]; [18]
  growth inhibition: 92% (active)
[10]; at 50.0 µM
  growth inhibition: 89.2% (active)
[11]; at 1.2 µM
  growth inhibition: 9%
[11]; at 3.7 µM
  growth inhibition: 13%
[11]; [17]
  growth inhibition: 8%
[11]; at 11.0 µM
  growth inhibition: 44%
[11]; at 33.0 µM
  growth inhibition: 79% (active)
[11]; [18]
  growth inhibition: 94% (active)
[11]; at 50.0 µM
  growth inhibition: 96.9% (active)
[11]; at 100.0 µM
  growth inhibition: 92% (active)
[12]; at 1.2 µM
  growth inhibition: 0%
[12]; at 3.7 µM
  growth inhibition: 4%
[12]; at 11.0 µM
  growth inhibition: 67%
[12]; at 33.0 µM
  growth inhibition: 90% (active)
[12]; at 100.0 µM
  growth inhibition: 95% (active)
[16]; at 1.2 µM
  growth inhibition: 3%
[16]; at 3.7 µM
  growth inhibition: 15%
[16]; at 11.0 µM
  growth inhibition: 70% (active)
[16]; at 33.0 µM
  growth inhibition: 93% (active)
[16]; at 100.0 µM
  growth inhibition: 96% (active)
[14]; [17]
  growth inhibition: 42%
[14]; [18]
  growth inhibition: -13%
[14]; at 50.0 µM
  growth inhibition: 97.3% (active)
[15]; at 1.2 µM
  growth inhibition: 31%
[15]; at 3.7 µM
  growth inhibition: 33%
[15]; at 11.0 µM
  growth inhibition: 58%
[15]; at 33.0 µM
  growth inhibition: 80% (active)
[15]; at 100.0 µM
  growth inhibition: 89% (active)
